Test results as given in the supplement of paper PMC3334620.
In all, about 33,000 sequences were measured (“E-score (-0.5 to 0.5)”: median about -0.011, highest 2% from about 0.28 on). Shown is part of a subset that was picked to be rich in the highest values.

The sequences below were run against T1, Gcr1 (UniProt P07261) (assay: PBM E-score (8-mer binding enrichment) (E-score (-0.5 to 0.5)); higher = stronger / more preferred TF binding). Conditions: protein concentration: 100 nM; construct: GST-full length.
T1 sequence: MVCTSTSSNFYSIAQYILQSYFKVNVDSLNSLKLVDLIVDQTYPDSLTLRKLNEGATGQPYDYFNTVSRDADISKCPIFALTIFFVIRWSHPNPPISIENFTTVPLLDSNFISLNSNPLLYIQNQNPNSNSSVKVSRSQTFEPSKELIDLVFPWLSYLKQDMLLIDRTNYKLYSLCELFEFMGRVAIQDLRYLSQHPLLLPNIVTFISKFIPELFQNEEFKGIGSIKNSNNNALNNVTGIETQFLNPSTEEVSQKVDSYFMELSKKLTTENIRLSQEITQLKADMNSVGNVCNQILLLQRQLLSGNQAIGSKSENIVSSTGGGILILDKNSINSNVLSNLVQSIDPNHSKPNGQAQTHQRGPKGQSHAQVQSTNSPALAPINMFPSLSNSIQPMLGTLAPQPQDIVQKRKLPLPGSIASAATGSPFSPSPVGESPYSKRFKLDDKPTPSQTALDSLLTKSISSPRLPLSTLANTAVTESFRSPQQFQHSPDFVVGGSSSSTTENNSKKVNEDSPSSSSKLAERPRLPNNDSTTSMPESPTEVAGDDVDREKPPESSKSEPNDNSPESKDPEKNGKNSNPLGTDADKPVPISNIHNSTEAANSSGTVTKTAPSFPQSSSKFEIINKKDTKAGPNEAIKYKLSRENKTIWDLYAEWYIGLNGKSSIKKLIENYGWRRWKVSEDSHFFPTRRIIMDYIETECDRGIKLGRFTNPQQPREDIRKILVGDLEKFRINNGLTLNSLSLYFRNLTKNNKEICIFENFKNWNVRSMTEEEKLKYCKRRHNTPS
Procedure: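 Universal 'all 10-mer' protein binding microarrays (Agilent AMADID 015681) probed with GST-tagged S. cerevisiae TFs (full-length or DBD) made by in vitro transcription/translation (PURExpress), about 100-200 nM. Bound TF was detected with fluorescent anti-GST. Each ungapped 8-mer (which stands for itself and its reverse complement) is scored by the PBM enrichment score (E-score), a modified Wilcoxon-Mann-Whitney statistic from -0.5 to +0.5, computed with the Universal PBM Analysis Suite. Scale: above 0.35 generally sequence-specific binding.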

Going from AGCCCGTG to ACCACTGA, the “PBM E-score” value rises from -0.0206 to 0.0982.

Going from AACCCGGG to CGCCGGGC, the “PBM E-score” value falls from 0.0515 to -0.0527.

Going from ACACCTTA to GCTGATCC, the “PBM E-score” value falls from 0.0539 to -0.0746.

First: GCCGCCAA
Second: GCTCGCGA
The “PBM E-score” value of the first is higher: 0.125 for the first, 0.0716 for the second.

Compared with CGCACCCA, CGCACCCC is lower in “PBM E-score” value: 0.236 for the first, 0.0174 for the second.

First: GGCACCCC
Second: TGCACCCA
The “PBM E-score” value of the first is higher: 0.322 for the first, 0.151 for the second.

Going from AGCACCCC to GGCACCCA, the “PBM E-score” value rises from 0.131 to 0.381.

Compared with AACCTGCA, CCCGATGA is lower in “PBM E-score” value: -0.0327 for the first, -0.0833 for the second.

Compared with CAAATCGG, ATTCCAAA is higher in “PBM E-score” value: 0.0561 for the first, 0.307 for the second.

Going from ATTCCGAA to ATTCCACG, the “PBM E-score” value falls from 0.147 to 0.0676.

Compared with CATCCAAC, CTTCCGGC is higher in “PBM E-score” value: -0.0403 for the first, 0.111 for the second.

First: ATTCCGGA
Second: CTTCCACA
The “PBM E-score” value of the first is lower: 0.197 for the first, 0.349 for the second.

First: CTTCCGGA
Second: ACTCCAAA
The “PBM E-score” value of the first is higher: 0.347 for the first, 0.116 for the second.

Going from CATCCAAG to ATTCCACA, the “PBM E-score” value rises from -0.0862 to 0.247.

First: CATCCAAA
Second: AGCTTATG
The “PBM E-score” value of the first is higher: 0.298 for the first, 0.0485 for the second.

First: CCGACATA
Second: GATAACCC
The “PBM E-score” value of the first is higher: 0.0516 for the first, -0.017 for the second.

Compared with AGCCCCCG, AGCGGGCA is lower in “PBM E-score” value: -0.0643 for the first, -0.156 for the second.

Going from CTCCGGGA to ACGGAGGC, the “PBM E-score” value falls from 0.00075 to -0.00955.

Compared with CGTCCAAG, CTTCCAAA is higher in “PBM E-score” value: -0.0458 for the first, 0.338 for the second.

Compared with CGTCCAAA, ATTCCAAT is lower in “PBM E-score” value: 0.33 for the first, 0.299 for the second.

Going from GTTCCAAA to CTTCCAAC, the “PBM E-score” value falls from 0.302 to 0.181.

Compared with GTTCCAAC, ATTCCAAC is higher in “PBM E-score” value: 0.0801 for the first, 0.221 for the second.

First: ATTCCAAG
Second: TTTCCAAA
The “PBM E-score” value of the first is higher: 0.196 for the first, 0.178 for the second.

First: AGTCCAAA
Second: CTTCCAAG
The “PBM E-score” value of the first is higher: -0.0142 for the first, -0.132 for the second.

First: GGCACTCA
Second: AACGTCTT
The “PBM E-score” value of the first is lower: -0.189 for the first, 0.158 for the second.

Going from AGCAAGTA to AGAATACG, the “PBM E-score” value rises from -0.149 to 0.182.

Compared with TAGCCTCA, CAACCAAA is higher in “PBM E-score” value: -0.053 for the first, 0.313 for the second.

Going from CAACCAAG to CAACCAAC, the “PBM E-score” value falls from 0.0892 to -0.102.

Compared with AGCCAAGC, CAAACTGA is higher in “PBM E-score” value: -0.0873 for the first, 0.105 for the second.

Compared with GCCGGAAC, CGCCATTC is lower in “PBM E-score” value: 0.247 for the first, 0.0469 for the second.

Compared with GGAGTCCA, TGAGTCCA is lower in “PBM E-score” value: 0.344 for the first, 0.146 for the second.

Compared with AGAGTCCC, GGAGTCCC is higher in “PBM E-score” value: 0.0617 for the first, 0.286 for the second.

Compared with CGAGTCCA, CGAGTCCC is higher in “PBM E-score” value: -0.051 for the first, 0.168 for the second.

First: GCCGAGTA
Second: ACCGGGCT
The “PBM E-score” value of the first is higher: 0.115 for the first, 0.113 for the second.

First: GCTTACCA
Second: ACGCTTGA
The “PBM E-score” value of the first is lower: -0.193 for the first, 0.0746 for the second.

Compared with CCGGAACA, GCGGAACC is higher in “PBM E-score” value: -0.0359 for the first, 0.341 for the second.

Going from GCGGAACA to ACGGAACC, the “PBM E-score” value rises from -0.172 to 0.0697.

Compared with CCGGAACC, CCGGAACG is lower in “PBM E-score” value: 0.325 for the first, -0.0389 for the second.

Going from CATTGTTC to CCAAACAA, the “PBM E-score” value rises from -0.0803 to 0.213.

First: CAGTGGTA
Second: AAGCCTTC
The “PBM E-score” value of the first is higher: 0.115 for the first, -0.191 for the second.

Going from CCTCGGTC to AAGGGAAC, the “PBM E-score” value rises from -0.223 to 0.0126.

Compared with CCACTAGG, CCACTACC is lower in “PBM E-score” value: 0.287 for the first, 0.125 for the second.

Going from CCACTAAC to ACACTAGG, the “PBM E-score” value falls from 0.21 to -0.176.

Going from CCACTATA to ACACTAAG, the “PBM E-score” value falls from 0.276 to -0.00776.

Compared with CCACTATC, CCACTACG is lower in “PBM E-score” value: 0.368 for the first, 0.323 for the second.

Going from ACACTATC to CCACTAAG, the “PBM E-score” value rises from -0.0774 to 0.374.

Going from CCACTAGA to CCACTACA, the “PBM E-score” value falls from 0.235 to 0.194.

Going from CACCATAC to ACCTGTGG, the “PBM E-score” value falls from 0.0726 to -0.0729.

First: GCTTGGAA
Second: CGGGGTCA
The “PBM E-score” value of the first is lower: -0.114 for the first, -0.096 for the second.

Compared with AAGAAACC, AGGCGTAA is lower in “PBM E-score” value: 0.0595 for the first, 0.0474 for the second.

Compared with GACGCATA, TCACTAAA is lower in “PBM E-score” value: 0.141 for the first, 0.134 for the second.

Going from GCACTAAA to CCACTAAA, the “PBM E-score” value rises from 0.0118 to 0.314.

Going from CCCCGTCG to CCCGATGC, the “PBM E-score” value falls from 0.00224 to -0.124.

First: AGGGATAT
Second: CTATGCGA
The “PBM E-score” value of the first is lower: -0.234 for the first, -0.14 for the second.

Going from GTATGCGA to ATATGCGA, the “PBM E-score” value falls from 0.291 to 0.0152.

Going from ATTAGTGA to ATTAGTGC, the “PBM E-score” value falls from 0.0812 to -0.00168.

Going from AATAGTGG to AATAGTGC, the “PBM E-score” value falls from 0.425 to -0.175.

Going from ATTAGTGG to AATAGTGA, the “PBM E-score” value falls from 0.388 to 0.0209.

First: GAGCGAAC
Second: TCCATAGA
The “PBM E-score” value of the first is lower: -0.28 for the first, 0.203 for the second.

First: CGTAAGAA
Second: CTAAAGAC
The “PBM E-score” value of the first is lower: -0.113 for the first, -0.0627 for the second.

Compared with AAAAGGAT, TAAAGGAA is higher in “PBM E-score” value: -0.00496 for the first, 0.314 for the second.

First: AAAAGGAA
Second: GAAAGGAA
The “PBM E-score” value of the first is higher: 0.361 for the first, 0.0552 for the second.

Going from AAAAGGAC to CAAAGGAA, the “PBM E-score” value rises from 0.0425 to 0.104.

First: AATCTCGC
Second: GCTGGTAA
The “PBM E-score” value of the first is lower: -0.0134 for the first, 0.122 for the second.

First: ATAGGTCG
Second: ATTTTACG
The “PBM E-score” value of the first is lower: 0.0752 for the first, 0.337 for the second.

Compared with ATTTTACC, AATTTACG is higher in “PBM E-score” value: 0.0326 for the first, 0.0625 for the second.

Going from GATAACAC to GTGTCCAA, the “PBM E-score” value rises from -0.12 to 0.0511.

Going from ACTGGACA to ACTGGAGG, the “PBM E-score” value rises from 0.0644 to 0.206.

First: ACTGGACT
Second: ACTGGATG
The “PBM E-score” value of the first is lower: 0.134 for the first, 0.326 for the second.

First: CCTGGATC
Second: ACTGGATC
The “PBM E-score” value of the first is lower: -0.00306 for the first, 0.316 for the second.

First: ACTGGATA
Second: ACTGGACG
The “PBM E-score” value of the first is lower: 0.108 for the first, 0.303 for the second.

Compared with ACTGGAGC, CGACTGTC is lower in “PBM E-score” value: 0.0795 for the first, -0.252 for the second.

First: CTGCACAG
Second: GCGCTAAA
The “PBM E-score” value of the first is lower: -0.0453 for the first, 0.232 for the second.

Going from CTTCAGCA to ATATATTA, the “PBM E-score” value rises from -0.0569 to 0.0581.

First: CTCTATTA
Second: CTATATTA
The “PBM E-score” value of the first is lower: 0.154 for the first, 0.307 for the second.

Compared with GTTCATCA, TACCTAAA is lower in “PBM E-score” value: 0.108 for the first, 0.0795 for the second.

Going from CACCTAAA to GTCCTAAA, the “PBM E-score” value falls from 0.266 to 0.21.

Going from AACCTAAA to TTCCTAAA, the “PBM E-score” value rises from 0.294 to 0.36.

Going from ATCCTAAA to GGGAGTGA, the “PBM E-score” value falls from 0.211 to -0.0739.

First: GTCCGCAC
Second: GGATCCAA
The “PBM E-score” value of the first is lower: -0.0732 for the first, 0.299 for the second.

First: AGATCCAC
Second: AGATCCAA
The “PBM E-score” value of the first is lower: 0.183 for the first, 0.186 for the second.

Compared with CGATCCAC, CGATCCAA is higher in “PBM E-score” value: -0.153 for the first, 0.0146 for the second.

Compared with GGATCCAC, TGGATTAA is lower in “PBM E-score” value: 0.302 for the first, 0.0316 for the second.

Going from GTACTTGA to AAGAAAGG, the “PBM E-score” value rises from -0.209 to -0.125.

Going from ATGCGCTC to ACCCCGTA, the “PBM E-score” value falls from 0.0347 to -0.0035.

First: AGAGCTTA
Second: GAAGCACA
The “PBM E-score” value of the first is lower: -0.119 for the first, 0.117 for the second.
